In PubChem BioAssay (NCI):
The panel holds about 83,000 compounds, 20% with a hit somewhere; the sample as a whole holds those more often.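 Step 1: grow cells in 96-well plates. Step 2: add test compound at a single concentration. Step 3: incubate 48 h. Step 4: record percent growth.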 Unmarked numbers belong to inactive results. The source made the active and inactive calls. The calls were made as follows: active = growth percent below 10; inactive = the rest.

Each molecule was assayed on DU-145 prostate (assay: NCI-60 one-dose screen, 48 h (100 = growth as untreated, 0 = no growth, -100 = all killed)). Conditions: 10 µM unless noted.
For `Cn1cc(-c2cc3ncnc(Nc4ccc(NC(=O)Nc5cc(C(C)(C)C)on5)cc4)c3s2)cn1`, the growth was 47.8%. With `Nc1cc(C(=O)N/N=C\c2ccc(OC(F)F)c(OC3CCCC3)c2)nn1CC(O)c1ccccc1` (stereo unspecified) the growth was 105%. Work on `COc1ccc(C2CC(c3cccc(OCCCCOc4cccc(C5=NOC(c6ccc(OC)cc6)C5)c4)c3)=NO2)cc1` (stereo unspecified) yielded a growth of 104%. In the case of `O=C(COc1ccc(/C=C2\C(=O)Nc3ccc(Cl)cc32)cc1)Nc1ccc(Cl)cc1`, the growth was 53.7%. In the case of `Cn1cc(-c2nnc(N)nc2-c2c[nH]c3ccc(F)cc23)c2cc(Br)ccc21`, the growth was 37.8%. With `C[C@H](Nc1ncnc2ccc(-c3cnc(Cl)c(NS(C)(=O)=O)c3)cc12)c1ccccc1` the growth was -2.78% (active). `O=C(CSc1nc2ccccc2c(=O)n1CCc1ccccc1)Nc1ccc(S(=O)(=O)Nc2ccc(Cl)nn2)cc1` was tested, and the growth was 105%. In the case of `NS(=O)(=O)c1ccc(Nc2nc(N/N=C/C=C/c3ccccc3)nc(Nc3ccccc3)n2)cc1`, the growth was 42.5%. Molecule `O=C1[C@H]2Cc3c([nH]c4ccccc34)[C@H](c3ccc(Br)cc3)N2C(=O)CN1C1CCN(CC2CCCCC2)CC1` has a growth of 79.4%. For `CCc1cc2c(cc1Cl)nc1c(=O)[nH]c(=O)nc-1n2CCOCC(C)(C)C`, the growth was 94.5%. `COc1ccc(-c2nc(C#N)c(N3CCC(S(=O)(=O)N4CCOCC4)CC3)o2)cc1` was tested, and the growth was 100%. Work on `COC(=O)c1ccc(NC2=C(Cl)C(=O)c3nc(C)ccc3C2=O)cc1` yielded a growth of 68.5%. With `Cc1ccccc1N1CCN(C2=C(Cl)C(=O)c3ncccc3C2=O)CC1` the growth was 20.3%. `CC[C@]12C=CCN3CC[C@@]4(c5ccc(OC)cc5N(C)[C@H]4[C@@](O)(C(=O)OC)[C@@H]1OC(=O)CCN1CCc4ccccc4C1)[C@@H]32` showed a growth of 106%. `Cc1nc(N)sc1-c1csc(Nc2ccc(C(F)(F)F)cc2)n1` gave a growth of 35.8%. `Cn1cc(-c2nnc(N)nc2-c2c[nH]c3ccc(Br)cc23)c2cc(Br)ccc21` showed a growth of 109%. `C#C[C@]1(O)CC[C@H]2[C@@H]3CC=C4c5sc(N(C)c6ccccc6)nc5CC[C@]4(C)[C@H]3CC[C@@]21C` showed a growth of 95.4%. Work on `NS(=O)(=O)c1ccc(Nc2nc(Nc3ccccc3)nc(N3N=C(c4ccc(Cl)cc4)CC3c3ccc(Cl)cc3)n2)cc1` (stereo unspecified) yielded a growth of 50.4%. For `O=C(CCCCCCN1CC(=O)N2[C@@H](c3ccc(Cl)s3)c3[nH]c4ccccc4c3C[C@H]2C1=O)NO`, the growth was 57.9%. With `CCCCc1nc2c(N)nc3ccccc3c2n1Cc1cccc(CN)c1` the growth was 60.2%. `N#C/C(=C\c1ccc(-c2ccc(Cl)c(Cl)c2)o1)C(=O)Nc1ncc(Cc2ccc(Cl)cc2)s1` was tested, and the growth was 29.7%. `O=C(Nc1ccc(Cl)c(C(F)(F)F)c1)Nc1ccc2oc(=O)ccc2c1` was tested, and the growth was 40.5%. With `COc1ccc2[nH]cc(/C=N/Nc3ccnc4cc(Cl)ccc34)c2c1` the growth was -98.9% (active). `O=C1Nc2ccccc2/C1=C/c1ccc(OCC(=O)c2ccccc2)cc1` was tested, and the growth was 99.5%. For `NS(=O)(=O)c1nnc(/N=C/c2c(O)[nH]c3ccccc23)s1`, the growth was 114%. For `COc1cc(/C=C2/C(=O)Nc3ccc(Cl)cc32)ccc1OCc1ccc(Cl)cc1`, the growth was 89.5%.

These molecules were tested on K-562 leukemia in the same assay as above. Conditions: 10 µM unless noted.
In the case of `CC1=C(C)C(=O)C(Nc2ccc(C)cc2)=C(Br)C1=O`, the growth was -21.3% (active). In the case of `Cc1ccc(N2CCN(C3=C(Cl)C(=O)c4ncccc4C3=O)CC2)cc1`, the growth was 6.28% (active). For `COc1ccc2[nH]cc(-c3nc(N)nnc3-c3cn(C)c4ccc(Br)cc34)c2c1`, the growth was 5.19% (active). `O=C(/C=C/c1ccccc1Cl)Nc1ncc(Cc2cc(Cl)ccc2Cl)s1` showed a growth of 12.9%. For `CN(C)S(=O)(=O)c1ccc(-c2nc(C(Cl)Cl)nc3cc(-c4ccc(F)cc4)nn23)cc1`, the growth was 8.44% (active). Work on `Fc1ccc(-c2cn3c(-c4c[nH]c5ccc(Br)cc45)csc3n2)cc1` yielded a growth of 90.3%. For `C#Cc1nc(/C=C/CCCCCCC(=O)NO)cs1`, the growth was 13.1%. `C#C[C@]1(O)CC[C@H]2[C@@H]3CC=C4c5sc(Nc6ncccc6C)nc5CC[C@]4(C)[C@H]3CC[C@@]21C` was tested, and the growth was -9.62% (active). `CC(C)=CCC[C@](C)(O)[C@H]1CC[C@]2(C)[C@@H]1CC[C@@H]1[C@@]3(C)CC[C@H](N)C(C)(C)[C@@H]3CC[C@]12C` was tested, and the growth was -41.2% (active). For `Cc1cc2nc3c4cc(C#N)ccc4n(CCN(C)C)c3nc2cc1C`, the growth was 3.51% (active). `N#Cc1c(-c2cccs2)cc(-c2cnccn2)nc1SCC(=O)N/N=C/c1ccncc1` showed a growth of 96.1%. With `CCOC(=O)c1cccc(NC2=C(Cl)C(=O)C(C)=C(C)C2=O)c1` the growth was 0.169% (active). `c1ccc(-c2cn3c(-c4c[nH]c5ccccc45)csc3n2)cc1` gave a growth of 36.5%. `Cc1cc(Br)ccc1-n1cc(C#N)c(N)c1C(=O)c1ccc(Br)cc1` was tested, and the growth was 119%. With `Cn1cc(-c2cc3ncnc(Nc4ccc(NC(=O)Nc5cc(C(C)(C)C)on5)cc4)c3s2)cn1` the growth was 8.65% (active). With `Nc1cc(C(=O)N/N=C\c2ccc(OC(F)F)c(OC3CCCC3)c2)nn1CC(O)c1ccccc1` (stereo unspecified) the growth was 88.4%. With `COc1ccc(C2CC(c3cccc(OCCCCOc4cccc(C5=NOC(c6ccc(OC)cc6)C5)c4)c3)=NO2)cc1` (stereo unspecified) the growth was 45.1%. With `O=C(COc1ccc(/C=C2\C(=O)Nc3ccc(Cl)cc32)cc1)Nc1ccc(Cl)cc1` the growth was 28.2%. In the case of `Cn1cc(-c2nnc(N)nc2-c2c[nH]c3ccc(F)cc23)c2cc(Br)ccc21`, the growth was 6.36% (active). `C[C@H](Nc1ncnc2ccc(-c3cnc(Cl)c(NS(C)(=O)=O)c3)cc12)c1ccccc1` gave a growth of 17.2%. Molecule `O=C(CSc1nc2ccccc2c(=O)n1CCc1ccccc1)Nc1ccc(S(=O)(=O)Nc2ccc(Cl)nn2)cc1` has a growth of 87.2%. Molecule `NS(=O)(=O)c1ccc(Nc2nc(N/N=C/C=C/c3ccccc3)nc(Nc3ccccc3)n2)cc1` has a growth of 27.1%. For `O=C1[C@H]2Cc3c([nH]c4ccccc34)[C@H](c3ccc(Br)cc3)N2C(=O)CN1C1CCN(CC2CCCCC2)CC1`, the growth was 6.13% (active). `CCc1cc2c(cc1Cl)nc1c(=O)[nH]c(=O)nc-1n2CCOCC(C)(C)C` was tested, and the growth was 57.4%. `COc1ccc(-c2nc(C#N)c(N3CCC(S(=O)(=O)N4CCOCC4)CC3)o2)cc1` gave a growth of 98.8%. For `COC(=O)c1ccc(NC2=C(Cl)C(=O)c3nc(C)ccc3C2=O)cc1`, the growth was 7.53% (active). For `Cc1ccccc1N1CCN(C2=C(Cl)C(=O)c3ncccc3C2=O)CC1`, the growth was 7.01% (active). `CC[C@]12C=CCN3CC[C@@]4(c5ccc(OC)cc5N(C)[C@H]4[C@@](O)(C(=O)OC)[C@@H]1OC(=O)CCN1CCc4ccccc4C1)[C@@H]32` gave a growth of 75.4%. Molecule `Cc1nc(N)sc1-c1csc(Nc2ccc(C(F)(F)F)cc2)n1` has a growth of 22.5%. With `Cn1cc(-c2nnc(N)nc2-c2c[nH]c3ccc(Br)cc23)c2cc(Br)ccc21` the growth was 105%. With `C#C[C@]1(O)CC[C@H]2[C@@H]3CC=C4c5sc(N(C)c6ccccc6)nc5CC[C@]4(C)[C@H]3CC[C@@]21C` the growth was 2.88% (active). Molecule `NS(=O)(=O)c1ccc(Nc2nc(Nc3ccccc3)nc(N3N=C(c4ccc(Cl)cc4)CC3c3ccc(Cl)cc3)n2)cc1` (stereo unspecified) has a growth of 32.5%. With `O=C(CCCCCCN1CC(=O)N2[C@@H](c3ccc(Cl)s3)c3[nH]c4ccccc4c3C[C@H]2C1=O)NO` the growth was 27.5%. With `CCCCc1nc2c(N)nc3ccccc3c2n1Cc1cccc(CN)c1` the growth was 3.82% (active). `N#C/C(=C\c1ccc(-c2ccc(Cl)c(Cl)c2)o1)C(=O)Nc1ncc(Cc2ccc(Cl)cc2)s1` gave a growth of 52.5%. Molecule `O=C(Nc1ccc(Cl)c(C(F)(F)F)c1)Nc1ccc2oc(=O)ccc2c1` has a growth of 19.1%. For `COc1ccc2[nH]cc(/C=N/Nc3ccnc4cc(Cl)ccc34)c2c1`, the growth was -4.83% (active). Molecule `O=C1Nc2ccccc2/C1=C/c1ccc(OCC(=O)c2ccccc2)cc1` has a growth of 88.9%. `NS(=O)(=O)c1nnc(/N=C/c2c(O)[nH]c3ccccc23)s1` showed a growth of 110%. `COc1cc(/C=C2/C(=O)Nc3ccc(Cl)cc32)ccc1OCc1ccc(Cl)cc1` showed a growth of 88.6%.
